Source: article PMC12864922, “TDP-43 directly inhibits mRNA accumulation in neurites through modulation of mRNA stability”
The full ranking holds about 9,900 sequences; the median of “r (bound/input frequency ratio)” is about 0.7, and the highest 2% start at about 6.5. The full list was thinned out, with the highest values kept by preference.

B1: ENSMUSG00000042529.414|Kcnj12 (ssRNA)
RNA: GGGAGUUCUACAGUCCGACGAUCGCUUCGAUAUCCGCAUGCUAGUGUGUGUGUGUGUGUGUGUGUGUGUGUGUGUGUGUGUGUGUGUGUGAACAUGUGUGAGGGUGUGGAGGUCCCAGGGUGUGUGUAUGUGAAUGUCAGUGGCUUGGGUGCUGUGUGGAGAGAGAGAGAGAGAGAGAGAGAGAGAGAGAGAGAGAGAGAGAGAGAGAGCUGCACAGGAUGAAGCAGCUGCCCUGAGCCCAUCUGGUGCUGUGCACCUGGUCCUUGUCCAGCCGAGGGCCUGGGGGCAGAAGAACACACCAUACUCUUGCGGUCGCACUAGUGUGGAAUUCUCGGGUGUCAAGG
B2: ENSMUSG00000042529.391|Kcnj12 (ssRNA)
RNA: GGGAGUUCUACAGUCCGACGAUCGCUUCGAUAUCCGCAUGCUAAGACAUGAUCAGUCCGACUUGAGUCCCUGCCCUGCCCUGGUUAUGCAGGCUGUACGACGCAGUGUGCAUCAGUCUGAGGAGUCUGGUGGUAAGUAAGCCUCUGCAGCAGACCCUGUCGGAGGCCAUGGGGGCGUGUGUGUGUGUGUGUGUGUGUGUGUGUGUGUGUGUGUGUGUGUGUGUGUGUGAACAUGUGUGAGGGUGUGGAGGUCCCAGGGUGUGUGUAUGUGAAUGUCAGUGGCUUGGGUGCUGUGUGGAGAGAGCUCUUGCGGUCGCACUAGUGUGGAAUUCUCGGGUGUCAAGG
B3: ENSMUSG00000042529.396|Kcnj12 (ssRNA)
RNA: GGGAGUUCUACAGUCCGACGAUCGCUUCGAUAUCCGCAUGCUACCUGCCCUGGUUAUGCAGGCUGUACGACGCAGUGUGCAUCAGUCUGAGGAGUCUGGUGGUAAGUAAGCCUCUGCAGCAGACCCUGUCGGAGGCCAUGGGGGCGUGUGUGUGUGUGUGUGUGUGUGUGUGUGUGUGUGUGUGUGUGUGUGUGUGUGAACAUGUGUGAGGGUGUGGAGGUCCCAGGGUGUGUGUAUGUGAAUGUCAGUGGCUUGGGUGCUGUGUGGAGAGAGAGAGAGAGAGAGAGAGAGAGAGAGAGAGAGCUCUUGCGGUCGCACUAGUGUGGAAUUCUCGGGUGUCAAGG
B4: ENSMUSG00000042529.389|Kcnj12 (ssRNA)
RNA: GGGAGUUCUACAGUCCGACGAUCGCUUCGAUAUCCGCAUGCUAGAUGCUGGCCACAGACAUGAUCAGUCCGACUUGAGUCCCUGCCCUGCCCUGGUUAUGCAGGCUGUACGACGCAGUGUGCAUCAGUCUGAGGAGUCUGGUGGUAAGUAAGCCUCUGCAGCAGACCCUGUCGGAGGCCAUGGGGGCGUGUGUGUGUGUGUGUGUGUGUGUGUGUGUGUGUGUGUGUGUGUGUGUGUGUGAACAUGUGUGAGGGUGUGGAGGUCCCAGGGUGUGUGUAUGUGAAUGUCAGUGGCUUGGGUGCUCUCUUGCGGUCGCACUAGUGUGGAAUUCUCGGGUGUCAAGG
B5: ENSMUSG00000042529.390|Kcnj12 (ssRNA)
RNA: GGGAGUUCUACAGUCCGACGAUCGCUUCGAUAUCCGCAUGCUAGGCCACAGACAUGAUCAGUCCGACUUGAGUCCCUGCCCUGCCCUGGUUAUGCAGGCUGUACGACGCAGUGUGCAUCAGUCUGAGGAGUCUGGUGGUAAGUAAGCCUCUGCAGCAGACCCUGUCGGAGGCCAUGGGGGCGUGUGUGUGUGUGUGUGUGUGUGUGUGUGUGUGUGUGUGUGUGUGUGUGUGUGAACAUGUGUGAGGGUGUGGAGGUCCCAGGGUGUGUGUAUGUGAAUGUCAGUGGCUUGGGUGCUGUGUGGCUCUUGCGGUCGCACUAGUGUGGAAUUCUCGGGUGUCAAGG
B6: ENSMUSG00000043670.183|Diras1 (ssRNA)
RNA: GGGAGUUCUACAGUCCGACGAUCGCUUCGAUAUCCGCAUGCUAGACAGAAUCUGAGCCUCUUUGCUGGUCAUGUGUACUCUGGAGACUGUCCCCCAUGUCUGCCCUGAGUUACGGAGCCCCUGUGGUAUCUGCGAGACUGUCCAGGAGACUUGAGUGGCUCCUGGGCCUGUGUCCCACCCAGAUGAGGGUGACUUAGAAUUCUGUGUUUAUGUGCCUGUGUGUGUGGAUGGGUGUGUGUCUGUCUUGGGAUGGGGUGUUCUUGCACCACUUUGUGUUCUUAGUGAGACCACAGUGUAAGUGGCCUCUUGCGGUCGCACUAGUGUGGAAUUCUCGGGUGUCAAGG
B7: ENSMUSG00000042529.413|Kcnj12 (ssRNA)
RNA: GGGAGUUCUACAGUCCGACGAUCGCUUCGAUAUCCGCAUGCUAGUGUGUGUGUGUGUGUGUGUGUGUGUGUGUGUGUGUGUGUGUGUGUGUGUGUGAACAUGUGUGAGGGUGUGGAGGUCCCAGGGUGUGUGUAUGUGAAUGUCAGUGGCUUGGGUGCUGUGUGGAGAGAGAGAGAGAGAGAGAGAGAGAGAGAGAGAGAGAGAGAGAGAGAGAGCUGCACAGGAUGAAGCAGCUGCCCUGAGCCCAUCUGGUGCUGUGCACCUGGUCCUUGUCCAGCCGAGGGCCUGGGGGCAGAAGAACACCUCUUGCGGUCGCACUAGUGUGGAAUUCUCGGGUGUCAAGG
B8: ENSMUSG00000042529.395|Kcnj12 (ssRNA)
RNA: GGGAGUUCUACAGUCCGACGAUCGCUUCGAUAUCCGCAUGCUACCCUGCCCUGCCCUGGUUAUGCAGGCUGUACGACGCAGUGUGCAUCAGUCUGAGGAGUCUGGUGGUAAGUAAGCCUCUGCAGCAGACCCUGUCGGAGGCCAUGGGGGCGUGUGUGUGUGUGUGUGUGUGUGUGUGUGUGUGUGUGUGUGUGUGUGUGUGUGAACAUGUGUGAGGGUGUGGAGGUCCCAGGGUGUGUGUAUGUGAAUGUCAGUGGCUUGGGUGCUGUGUGGAGAGAGAGAGAGAGAGAGAGAGAGAGAGAGCUCUUGCGGUCGCACUAGUGUGGAAUUCUCGGGUGUCAAGG
B9: ENSMUSG00000042529.394|Kcnj12 (ssRNA)
RNA: GGGAGUUCUACAGUCCGACGAUCGCUUCGAUAUCCGCAUGCUAUUGAGUCCCUGCCCUGCCCUGGUUAUGCAGGCUGUACGACGCAGUGUGCAUCAGUCUGAGGAGUCUGGUGGUAAGUAAGCCUCUGCAGCAGACCCUGUCGGAGGCCAUGGGGGCGUGUGUGUGUGUGUGUGUGUGUGUGUGUGUGUGUGUGUGUGUGUGUGUGUGUGAACAUGUGUGAGGGUGUGGAGGUCCCAGGGUGUGUGUAUGUGAAUGUCAGUGGCUUGGGUGCUGUGUGGAGAGAGAGAGAGAGAGAGAGAGAGCUCUUGCGGUCGCACUAGUGUGGAAUUCUCGGGUGUCAAGG

target: TDP-43 (Homo sapiens, UniProt Q13148 1-414); experiment: RNA Bind-n-Seq with designed 260-mer pool; 25 mM Tris-HCl, 150 mM KCl, 3 mM MgCl2, BSA (printed 500 mg/mL), 20 units/mL SUPERase IN; pH not stated; 500 nM RNA pool, 1 h, 4 C; TDP-43 5, 50, 500 nM; high values mean tight binding; details: protein: recombinant; tags: SBP (GST cleaved off with PreScission; pGEX-GST-SBP)
Sequence (Q13148 whole entry): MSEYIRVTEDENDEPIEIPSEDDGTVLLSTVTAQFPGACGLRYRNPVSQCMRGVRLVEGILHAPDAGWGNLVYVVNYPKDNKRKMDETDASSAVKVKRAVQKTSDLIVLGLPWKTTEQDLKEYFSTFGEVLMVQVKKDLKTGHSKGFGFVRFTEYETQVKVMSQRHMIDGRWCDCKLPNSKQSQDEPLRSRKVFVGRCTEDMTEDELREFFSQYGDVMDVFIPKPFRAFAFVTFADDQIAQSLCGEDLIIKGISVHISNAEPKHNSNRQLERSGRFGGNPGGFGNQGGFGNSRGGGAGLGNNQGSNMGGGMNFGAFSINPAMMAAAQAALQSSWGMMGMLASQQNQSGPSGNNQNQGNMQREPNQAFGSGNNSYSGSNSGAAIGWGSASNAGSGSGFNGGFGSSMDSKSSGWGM
In short: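 In 25 mM Tris-HCl, 150 mM KCl, 3 mM MgCl2, BSA and SUPERase IN, 500 nM of an in vitro-transcribed 260-nt 3′ UTR oligo pool was incubated for 1 h at 4 °C with SBP-tagged TDP-43 (5, 50 or 500 nM) captured on streptavidin beads. RNA remaining after washes was biotin-eluted, reverse transcribed, PCR-amplified and sequenced. Binding, R, is the bound-sample abundance of each oligo, normalized to mapped reads, divided by its abundance in input. Each duplicate used a separate, independent protein batch.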

Row | Binder | binding signal
1 | B1 | 5.01 R (bound/input frequency ratio)
2 | B2 | 10.1 R (bound/input frequency ratio)
3 | B3 | 7.9 R (bound/input frequency ratio)
4 | B4 | 7.39 R (bound/input frequency ratio)
5 | B5 | 8.92 R (bound/input frequency ratio)
6 | B6 | 5.8 R (bound/input frequency ratio)
7 | B7 | 4.88 R (bound/input frequency ratio)
8 | B8 | 5.73 R (bound/input frequency ratio)
9 | B9 | 5.55 R (bound/input frequency ratio)
